Screening data from PubChem.
Compounds with a hit are over-represented: about 3% of the library has one in this group of screens.
Tau ThT inhib: tau fibrillization inhibition (ThT binding). 270,000 compounds, 2.1% hits. Potency, µM (doses to about 57.4 µM), most hits filed as inhibitors. AID 1460. P10636. recombinant tau K18 P301L, heparin-induced fibrillization, ThT fluorescence; further: nearly all actives have a fitted effect of over 55% in size
Target sequence (P10636 561-689 P618L limits assumed): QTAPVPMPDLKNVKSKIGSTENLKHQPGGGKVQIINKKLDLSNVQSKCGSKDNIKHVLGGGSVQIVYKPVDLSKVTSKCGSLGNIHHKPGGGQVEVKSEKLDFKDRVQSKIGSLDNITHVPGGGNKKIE
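Fibril formation assay: tau K18 P301L at 15 uM with trace Alexa 594 label, heparin inducer 20 uM, pH 7 sodium acetate buffer, 37 C for 6 hr; endpoint ThT signal.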
Tau FP inhib: tau fibrillization inhibition (FP); K18 P301L tau heparin fibrillization, Alexa594 FP, 6 h; Potency, µM (series often up to 57.7 µM), actives largely listed as inhibitors; 280,000 compounds, 0.39% hits; further: nearly all actives have a fitted effect of over 55% in size
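Human K18 P301L fragment (15 uM unlabeled plus 0.24 uM Alexa 594-labeled) in 100 mM sodium acetate pH 7 with compound, aggregation induced by 20 uM heparin for 6 hr at 37 C. ThT (30 uM) added for 1 hr, then Alexa 594 FP read.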
Tau fluor cs: counter-screen for tau fibril formation inhibitors. tau K18 P301L (four-repeat tau fragment) Alexa594 fluorescence, heparin fibrillization. Potency, µM (highest dose often 57.7 µM). 280,000 compounds, 0.93% hits; further: nearly all actives have a fitted effect of over 55% in size
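Human K18 P301L tau (15 uM unlabeled plus 0.24 uM Alexa 594-labeled, final) in 100 mM sodium acetate pH 7 was mixed with compound and 20 uM heparin and incubated 6 hr at 37 C.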
TRb-SRC2 inh: inhibitors of human thyroid hormone receptor beta-SRC2 interaction. P10828. TRbeta-SRC2 peptide binding, fluorescence polarization; receptor liganded with 1 µM T3. Potency, µM (series often up to 106 µM), hits mostly inhibitors. 280,000 compounds, 0.065% hits; further: nearly all actives have a fitted effect of over 50% in size
Target sequence (P10828 whole entry, looked up): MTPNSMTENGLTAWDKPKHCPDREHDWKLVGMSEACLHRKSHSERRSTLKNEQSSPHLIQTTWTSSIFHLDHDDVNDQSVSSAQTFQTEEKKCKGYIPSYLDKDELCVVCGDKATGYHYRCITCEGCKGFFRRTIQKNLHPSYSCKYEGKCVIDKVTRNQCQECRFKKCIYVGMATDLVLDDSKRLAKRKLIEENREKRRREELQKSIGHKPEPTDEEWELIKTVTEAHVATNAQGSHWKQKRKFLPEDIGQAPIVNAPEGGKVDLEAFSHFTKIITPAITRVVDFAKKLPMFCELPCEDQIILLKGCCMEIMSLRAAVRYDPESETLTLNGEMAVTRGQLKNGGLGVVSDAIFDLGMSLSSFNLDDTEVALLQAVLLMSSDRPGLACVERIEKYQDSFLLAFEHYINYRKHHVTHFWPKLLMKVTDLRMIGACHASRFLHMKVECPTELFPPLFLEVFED
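Human TRb ligand-binding domain (0.6 uM) is mixed with 20 nM Texas Red SRC2 peptide and 1 uM T3; after compound addition and 5 hr at ambient temperature, polarization is measured and normalized to unbound and bound controls.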
TexasRed fluor: Texas Red fluorescence interference in TRb-SRC2 counter-screen; TRb/SRC2 Texas Red total fluorescence interference; Potency, µM (series often up to 106 µM); 280,000 compounds, 0.29% hits; AID 1479; active means well fitted curve in either direction with a large enough effect; inconclusive means small, poorly fitted or top-dose-only effect
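Flags fluorescent or light-absorbing compounds by total fluorescence, S + 2P, at 555 nm excitation and 632 nm emission. Mixture: 20 nM Texas Red SRC2 peptide, 0.6 uM human TRb LBD, 1 uM T3, 5% DMSO; compound exposure 5 h at ambient temperature.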
Each line names hits and unclear results; the compound was inactive in the other large screens; ! = not active in a repeat; [ ] = another dose, or the depositor's remark. Unless noted, the call rests on the fitted dose curve; in most records, active means well fitted curve in the direction sought with a large enough effect; inconclusive means small, poorly fitted or top-dose-only effect, or another doubt; inactive means no such curve, though single readings can be large; an effect the other way counts as inactive or inconclusive.

C=C(COC)C1=CCC(C(=O)OC)(C(=O)OC)[C@@H](C[N+](=O)[O-])c2ccccc21	none
COC(=O)c1ccc(I)cc1S(=O)(=O)NC(=O)Nc1nc(C)nc(OC)n1	none (no result: Tau ThT inhib, Tau FP inhib, Tau fluor cs)
CCOc1ccc(-c2cn3c(n2)sc2cc(C(=O)NCCC4=CCCCC4)ccc23)cc1	TexasRed fluor 2µM[quencher]
CCOC(=O)C1CCN(C(=O)c2ccc3c(c2)sc2nc(-c4ccc(OC)cc4)cn23)CC1	TexasRed fluor 316µM[quencher]
Cc1ccc(C(=O)c2cn(Cc3ccccc3F)c3cc4c(cc3c2=O)OCO4)cc1	none
COc1cc(Cn2c(=O)sc3ccccc32)ccc1OCCC(C)C	none
COc1ccc(NS(=O)(=O)c2ccc(OC)c(OC)c2)cc1OC	none
CC(=O)c1ccc(N=Nc2ccc(C)cc2)cc1	Tau ThT inhib 4.47µM
CCOc1cnn(-c2cc(Oc3ccc(C)cc3)ncn2)c(=O)c1Cl	none
Cc1cccc(NC(=O)CSc2nc3ccccc3c3nc(CCn4cncc4C)nn23)c1	Tau ThT inhib inconclusive
NC(=O)N1OCC2COc3ccc4ccccc4c3C21 (stereo unspecified)	none
Cc1ccnc(NC(c2ccccc2F)c2ccc3cccnc3c2O)c1 (stereo unspecified)	Tau ThT inhib inconclusive
COc1ccc(-n2ccnc(NCCc3ccc(S(N)(=O)=O)cc3)c2=O)cc1Cl	none
Cc1ccc(S(=O)(=O)OCCc2ccccc2)cc1	none
Cc1cc(/C=C2/C(=O)N(C)C(=S)N2C)ccc1N1CCCC1	Tau ThT inhib 4µM, Tau fluor cs inconclusive
CC(C)C(=O)OCC(=O)Nc1ccc(N=Nc2ccccc2)cc1	Tau ThT inhib 7.9µM, Tau FP inhib inconclusive, Tau fluor cs inconclusive
O=Cc1ccccc1-n1cccn1	none
COc1cc(N=c2ssnc2Cl)c(OC)cc1Cl	Tau ThT inhib 10µM, Tau FP inhib inconclusive
Cc1nn(-c2ccccc2)c2c1cc1c(=O)[nH]c(=O)nc-1n2-c1cccc(Cl)c1	none
Cc1noc(C)c1S(=O)(=O)N1CCc2nc(COc3ccccc3)c3c(c2C1)CO[C@@H](C)C3	none
CCn1c(C)nc2cc(C(=O)N/N=C(\C)c3ccc(N4CCOCC4)cc3)ccc21	Tau ThT inhib inconclusive
O=C(Nc1ccccc1C(F)(F)F)N1CC=C(c2c[nH]c3ccccc23)CC1	Tau ThT inhib inconclusive, Tau fluor cs 18µM[quencher]
CCC1CCCCN1Cc1cn2c(-c3ccc(Br)cc3)nnc2s1 (stereo unspecified)	none
Cc1ccc(NC(=O)c2ccc(Cl)cc2Cl)c(C(=O)c2ccccc2)c1	none
COc1ccc(NS(=O)(=O)c2ccc3[nH]c4c(c3c2)CCCC4)cc1OC	Tau ThT inhib inconclusive, Tau fluor cs 16µM[quencher]
COc1ccc2nc(NNC(=O)c3cc(=O)c4ccccc4o3)sc2c1	Tau ThT inhib 4.5µM, Tau fluor cs inconclusive
CC(=O)Nc1sc(NC(=O)c2ccc(Cl)cc2)nc1-c1cccs1	Tau ThT inhib inconclusive
Cc1ccccc1CN1CCC(CNc2ncnc3onc(-c4ccc(F)cc4)c23)CC1	TexasRed fluor 0.071µM[quencher]
CCN1C(=O)/C(=C/c2ccc(N3CCCC3)cc2)NC1=S	Tau ThT inhib 11µM, Tau FP inhib inconclusive, Tau fluor cs inconclusive
c1ccc(-c2[nH]ncc2-c2ccnc3ccccc23)nc1	none (no result: Tau ThT inhib, Tau FP inhib, Tau fluor cs)
O=[N+]([O-])c1ccc(-c2ccc(/C=N/O)o2)cc1	Tau ThT inhib 7.08µM
Cc1c(Br)c(O)c(Br)c2sc(=O)oc12	Tau ThT inhib 11µM, Tau FP inhib inconclusive, Tau fluor cs inconclusive
CCCn1nc([N+](=O)[O-])c(C(C#N)c2nc3ccccc3o2)c(Cl)c1=O (stereo unspecified)	Tau ThT inhib 7.1µM, Tau FP inhib inconclusive, Tau fluor cs 14µM[quencher]
Brc1ccc(Br)c(Br)c1	none (no result: Tau ThT inhib, Tau FP inhib, Tau fluor cs)
NNC(=O)c1ccc(N2CCc3ccccc32)c([N+](=O)[O-])c1	Tau ThT inhib 14.1µM, Tau fluor cs inconclusive
COc1ccc(OC)c(CCNC(=O)CCc2cn(Cc3cc(C)ccc3C)c3ccccc23)c1	Tau FP inhib inconclusive
CC(=O)C1C(=O)c2c(cccc2[N+](=O)[O-])C1=Nc1ccc(S(N)(=O)=O)cc1 (stereo unspecified)	Tau ThT inhib 13µM, Tau FP inhib inconclusive, Tau fluor cs inconclusive
O=C(N/N=C/c1ccc([N+](=O)[O-])o1)c1ccc(O)cc1	Tau ThT inhib 10µM
COc1ccc(OC)c(N=c2ssnc2Cl)c1	Tau ThT inhib 11.2µM, Tau FP inhib inconclusive
Cn1c(=O)c2c(nc(NN=C3CCCC3)n2C)n(C)c1=O	Tau ThT inhib 22µM, Tau FP inhib inconclusive, Tau fluor cs 22µM[quencher]
COc1ccc(N2CCN(c3ncnc4c3[nH]c3ccccc34)CC2)cc1	Tau ThT inhib inconclusive, Tau fluor cs inconclusive
N=C(N)S/C=C\C(=O)O	Tau ThT inhib 28.2µM, Tau FP inhib inconclusive
Oc1ccccc1-c1nc(/C=C/c2ccccc2)nn1-c1ccccc1	Tau fluor cs inconclusive
COc1ccc(NC2C=CS(=O)(=O)C2)cc1 (stereo unspecified)	none
O=[N+]([O-])/C(C(Cl)=C(Cl)Cl)=C(/Sc1ccccc1)N1CCCCC1	Tau ThT inhib 22.4µM, Tau FP inhib inconclusive
CCCCCn1c(NC(=O)c2ccco2)c(S(=O)(=O)c2ccc(C)cc2)c2nc3ccccc3nc21	Tau ThT inhib inconclusive, Tau fluor cs inconclusive
CC(C)(C)C(=O)[C@@H]1[C@@H]2C(=O)N(c3ccc4c(c3)OCCO4)C(=O)[C@@H]2C2c3ccccc3C=CN21 (stereo partly specified)	Tau ThT inhib 28.2µM, Tau FP inhib inconclusive, Tau fluor cs inconclusive
CCOc1ccc(/C=N/NC(=O)c2ccc(Cn3cc([N+](=O)[O-])cn3)o2)cc1	none
O=C(CNc1ccc2ccccc2c1)N/N=C/C=C/c1cccc([N+](=O)[O-])c1	Tau ThT inhib inconclusive, Tau fluor cs 7.1µM[quencher]
O=c1oc(-c2ccc(C(F)(F)F)cc2)nn1Cc1cc(Cl)ccc1O	none (no result: Tau ThT inhib, Tau FP inhib, Tau fluor cs)
CCCc1ccc(C2Sc3ccccc3NC3=C2C(=O)c2ccccc23)cc1 (stereo unspecified)	Tau ThT inhib inconclusive, Tau FP inhib inconclusive, Tau fluor cs 3.2µM[quencher]
C=C1CCN(C(CC(C)C)C(=O)NCCCc2ccccc2)S(=O)(=O)c2ccccc21 (stereo unspecified)	none (no result: Tau ThT inhib, Tau FP inhib, Tau fluor cs)
O=C(O)CCCNc1cc(N2CCC3(CC2)OCCO3)c2noc3c2c1C(=O)c1ccccc1-3	Tau ThT inhib 25.1µM, Tau FP inhib inconclusive, Tau fluor cs inconclusive, TRb-SRC2 inh 22.4µM, TexasRed fluor 44.7µM[fluorescent]
Cc1oc(=O)c(NC(=O)c2ccc(Cl)cc2)cc1C(=O)c1ccccc1	Tau ThT inhib 17.8µM, Tau FP inhib inconclusive (no result: TRb-SRC2 inh, TexasRed fluor)
Nc1ccccc1C(=O)/C=C/c1ccc2c(c1)OCO2	Tau ThT inhib 14µM!
